Source: PubChem BioAssay (NCATS)
Records with an inconclusive call do not appear. Where a call stands in place of a potency, no number is given. A number with no mark means an inactive call. Active and inactive are the calls of the source. Calls follow the shape of the dose curve; as a rule, active = well fitted curve in the direction sought with a large enough effect; inconclusive = small, poorly fitted or top-dose-only effect, or another doubt; inactive = no such curve, though single readings can be large; an effect the other way counts as inactive or inconclusive.

Tests used:
[1] = target: Aldehyde dehydrogenase, mitochondrial (Homo sapiens) (UniProt P05091); test: qHTS for Inhibitors of the Aldehyde Dehydrogenase Family (ALDH2) Primary screen (AID 2061308); also: nearly all actives have a fitted effect of over 55% in size
[2] = target: Retinaldehyde dehydrogenase 3 (Homo sapiens) (UniProt P47895); test: qHTS for Inhibitors of the Aldehyde Dehydrogenase Family (ALDH1A3) Primary screen (AID 2061315)

CCOC(=O)c1ccoc1-c1ccc2ncnc(N(C)Cc3sccc3C)c2c1
Potency [1]: inactive | Potency [2]: inactive

Cc1cnc(N2CCC(C(N)=O)CC2)nc1-c1cccc(N(C)C)c1
Potency [1]: inactive | Potency [2]: inactive

CCOC(=O)C1CCN(C(=O)C(C)(C)NC(=O)Nc2ccc(C#N)cc2)CC1
Potency [1]: inactive | Potency [2]: inactive

Cc1cc(N[S+](=O)([O-])c2ccc(NC(=O)Cc3nc4ccc(Cl)cc4[nH]3)cc2)no1
Potency [1]: inactive | Potency [2]: inactive

Cc1ccc(OCCn2c(CCNC(=O)N3CCCCC3)nc3ccccc32)cc1
Potency [1]: inactive | Potency [2]: inactive

N#Cc1nc(Nc2cc(F)cc(F)c2)c2ncn(CCO)c2n1
Potency [1]: inactive | Potency [2]: inactive

O=c1c2ccccc2nc2sc(Nc3cccc(Br)c3)nn12
Potency [1]: inactive | Potency [2]: inactive

C=CC(C)(C)c1[nH]c2ccccc2c1C[C@@H]1NC(=O)[C@H](C)NC1=O
Potency [1]: inactive | Potency [2]: inactive

Cc1ccc(NC(=O)CSc2nnc(-c3cccc([S+](=O)([O-])N4CCCC4)c3)n2-c2c(C)cccc2C)cc1
Potency [1]: inactive | Potency [2]: inactive

C[C@@H]1O[C@@H](O[C@H]2[C@H](OC(=O)[C@]34CCC(C)(C)C[C@H]3C3=CCC5[C@@]6(C)C[C@H](O)[C@H](O[C@@H]7O[C@H](CO)[C@@H](O[C@@H]8O[C@H](CO)[C@@H](O)[C@H](O)[C@H]8O)[C@H](O)[C@H]7O)[C@@](C)(CO)C6[C@H](O)C[C@@]5(C)[C@]3(C)C[C@H]4O)OC[C@H](O)[C@@H]2O)[C@H](O)[C@H](O)[C@H]1O[C@@H]1OC[C@@H](O)[C@H](O[C@@H]2OC[C@](O)(CO)[C@H]2O)[C@H]1O (some centres not stated)
activity change, negative = inhibition [1]: -1.66% [at 11.2 µM] | activity change, negative = inhibition [2]: -12.4% [at 11.2 µM]

O=C(Nc1ccc(Br)cc1)Nc1nnc(-c2ccncc2)s1
Potency [1]: inactive | Potency [2]: inactive

Cc1c(C(=O)O)[nH]c2c1C(=O)CCC2
Potency [1]: inactive | Potency [2]: inactive

C[C@H](N)C(=O)Nc1ccc(Cl)cc1C(=O)c1ccc[nH]1
Potency [1]: inactive | Potency [2]: inactive

COCCNc1nc(C)nc2c1nc(-c1ccccc1)n2CC1CCN(C)CC1
Potency [1]: inactive | Potency [2]: inactive

Cc1cnccc1-c1nc(Nc2ccc(F)c(F)c2)c2ccccc2n1
Potency [1]: inactive | Potency [2]: inactive

O=C(Nc1ncc([S+](=O)([O-])N2CCOCC2)s1)c1cccc(Br)c1
Potency [1]: inactive | Potency [2]: inactive

OC[C@H]1O[C@@H](Oc2cccc3ccccc23)[C@H](O)[C@@H](O)[C@H]1O
Potency [1]: inactive | Potency [2]: inactive

COc1ccc(NS(=O)(=O)c2ccc(C)cc2)cc1C(=O)Nc1nc(-c2ccccc2)cs1
Potency [1]: inactive | Potency [2]: inactive

O=C(NC(NC(=S)Nc1ccc(F)c([N+](=O)[O-])c1)C(Cl)(Cl)Cl)C(c1ccccc1)c1ccccc1 (configuration not stated)
Potency [1]: inactive | Potency [2]: inactive

N#Cc1nc(Nc2cccc(Cl)c2)c2ncn(C3CCCC3)c2n1
Potency [1]: inactive | Potency [2]: inactive

Cc1cc(C)nc(NC(=S)N2CCN(c3ccc(N4CCCC4)nn3)CC2)c1
Potency [1]: inactive | Potency [2]: inactive

c1nc(NCc2ccc3c(c2)OCO3)c2cc(-c3ccc4c(c3)OCCO4)ccc2n1
Potency [1]: inactive | Potency [2]: inactive

COc1cc(-c2ccc3ncnc(NCC4CCCO4)c3c2)cc(OC)c1OC (configuration not stated)
Potency [1]: inactive | Potency [2]: inactive

C=C(C)C(=O)O[C@H]1[C@H]2C(=C)C(=O)O[C@@H]2C[C@@H](C)[C@@H]2O[C@@H]2C(=O)[C@](C)(O)[C@@H]1OC(=O)C(=C)C
Potency [1]: inactive | Potency [2]: inactive

Cc1ccc(NS(=O)(=O)c2cccc(C(=O)O)c2)cc1C
Potency [1]: inactive | Potency [2]: inactive

Cc1cc(N[S+](=O)([O-])c2ccc(NC(=O)Cc3ccc(Cl)c([N+](=O)[O-])c3)cc2)no1
Potency [1]: inactive | Potency [2]: inactive

CC(C)(C)OC(=O)Cc1nnc(CNC(=O)c2ccccc2)s1
Potency [1]: inactive | Potency [2]: inactive

Cc1cc(-c2nc(Nc3ccc(F)c(F)c3)c3ccccc3n2)cc(C)n1
Potency [1]: inactive | Potency [2]: inactive

COc1ccc(C2Nc3ccccc3C(=O)N2Cc2ccccn2)cc1COc1c(C)cccc1C (configuration not stated)
Potency [1]: inactive | Potency [2]: inactive

CCN(CC)CCCC(C)n1c(-c2ccccc2)nc2c(N(CCOC)CCOC)nc(C)nc21 (configuration not stated)
Potency [1]: inactive | Potency [2]: inactive

O=C1CCCC2=C1C(c1ccccc1C(F)(F)F)N=C(Nc1nc3ccccc3o1)N2 (configuration not stated)
Potency [1]: inactive | Potency [2]: inactive

Cc1cc(C)n2ncc(C(=O)NCC(C)C)c2n1
Potency [1]: inactive | Potency [2]: inactive

Cc1ccccc1S(=O)(=O)N1CCc2cc(-c3nc(NC(=O)Cc4ccc5c(c4)OCO5)sc3C)ccc21
Potency [1]: inactive | Potency [2]: inactive

CCCn1c(C)nc2c(NCCN3CCCC3)nc(C)nc21
Potency [1]: inactive | Potency [2]: inactive

CCOc1ccc(CCNC(=O)c2csc(Br)n2)cc1OCC
Potency [1]: inactive | Potency [2]: inactive

Cc1cc(C)nc(NC(=S)N2CCN(c3ccc(F)c(F)c3)CC2)c1
Potency [1]: inactive | Potency [2]: inactive
